Out of some 5,500 compounds screened, about 2,000 (36%) were called active. Another 18% or so got no clear call; they are omitted. Rule as the data show it: active = normalized growth mostly below about 0.91 (no sharp cut-off); inconclusive = no clear call, values can overlap the other calls; inactive = mostly above about 0.92. This is one part of the list.
Test: chemical genetic growth profiling, strain panel (AID 1159580);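 also: tested at 20 µM; growth read once vehicle control cultures reached saturation at 30 °C; 1 = growth at the plate median or of vehicle wells; lower values mean less growth of the strain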
Conditions: S. cerevisiae deletion strains, growth OD

Measured: normalized growth

O=C(NNc1c(Cl)cccc1Cl)c1ccc([N+](=O)[O-])o1
active: locus YHR030C, strain SLT2, active compounds read low 0.698 | locus YLR113W, strain HOG1, active compounds read low 0.777 | locus YPL256C, strain CLN2, active compounds read low 0.811
inactive: locus YAR019C, strain CDC15, active compounds read low 0.956 | locus YBL105C, strain PKC1, active compounds read low 0.967 | locus YBR135W, strain CKS1, active compounds read low 0.957 | locus YBR136W, strain MEC1, active compounds read low 0.964 | locus YBR160W, strain CDC28, active compounds read low 0.945 | locus YDL017W, strain CDC7, active compounds read low 0.972 | locus YDL028C, strain MPS1, active compounds read low 0.941 | locus YDL101C, strain DUN1, active compounds read low 0.964 | locus YDL108W, strain KIN28, active compounds read low 0.949 | locus YDL132W, strain cdc53, active compounds read low 0.936 | locus YDL214C, strain PRR2, active compounds read low 0.895 | locus YDR052C, strain DBF4, active compounds read low 0.981 | locus YDR054C, strain cdc34, active compounds read low 0.959 | locus YDR226W, strain ADK1, active compounds read low 0.96 | locus YDR477W, strain SNF1, active compounds read low 0.873 | locus YER123W, strain YCK3, active compounds read low 0.87 | locus YER133W, strain GLC7, active compounds read low 0.916 | locus YFL009W, strain cdc4, active compounds read low 0.918 | locus YFL029C, strain CAK1, active compounds read low 0.948 | locus YFR003C, strain YPI1, active compounds read low 0.965 | locus YFR019W, strain FAB1, active compounds read low 0.89 | locus YFR028C, strain CDC14, active compounds read low 0.925 | locus YGR040W, strain KSS1, active compounds read low 0.883 | locus YGR052W, strain FMP48, active compounds read low 0.938 | locus YGR092W, strain DBF2, active compounds read low 0.874 | locus YHR079C, strain IRE1, active compounds read low 0.885 | locus YHR082C, strain KSP1, active compounds read low 0.916 | locus YHR205W, strain SCH9, active compounds read low 0.897 | locus YIL147C, strain SLN1, active compounds read low 0.96 | locus YJL095W, strain BCK1, active compounds read low 0.833 | locus YJL128C, strain PBS2, active compounds read low 0.899 | locus YJL157C, strain FAR1, active compounds read low 0.907 | locus YJR016C, strain ILV3, active compounds read low 0.956 | locus YJR066W, strain TOR1 (second series), active compounds read low 0.851 | locus YJR066W, strain TOR1, active compounds read low 0.848 | locus YKL048C, strain ELM1, active compounds read low 0.909 | locus YKL067W, strain YNK1, active compounds read low 0.886 | locus YKL101W, strain HSL1, active compounds read low 0.884 | locus YKL193C, strain SDS22, active compounds read low 0.956 | locus YKL203C, strain TOR2, active compounds read low 0.974 | locus YLR133W, strain CKI1, active compounds read low 0.906 | locus YLR403W, strain SFP1, active compounds read low 0.897 | locus YML070W, strain DAK1, active compounds read low 0.884 | locus YMR001C, strain CDC5, active compounds read low 0.957 | locus YMR205C, strain PFK2 (second series), active compounds read low 0.937 | locus YMR277W, strain FCP1, active compounds read low 0.932 | locus YNL006W, strain LST8, active compounds read low 0.973 | locus YNL020C, strain ARK1, active compounds read low 0.919 | locus YNL161W, strain CBK1, active compounds read low 0.966 | locus YNL183C, strain NPR1, active compounds read low 0.935 | locus YNL207W, strain RIO2, active compounds read low 0.953 | locus YNL222W, strain SSU72, active compounds read low 0.94 | locus YNL307C, strain MCK1 (second series), active compounds read low 0.887 | locus YOL078W, strain AVO1, active compounds read low 0.945 | locus YOL136C, strain PFK27, active compounds read low 0.886 | locus YOR061W, strain CKA2, active compounds read low 0.914 | locus YOR119C, strain RIO1, active compounds read low 0.917 | locus YOR231W, strain MKK1, active compounds read low 0.837 | locus YOR329C, strain SCD5, active compounds read low 0.967 | locus YPL031C, strain PHO85, active compounds read low 0.88 | locus YPL153C, strain RAD53, active compounds read low 0.875 | locus YPL204W, strain HRR25, active compounds read low 0.866 | locus YPL209C, strain IPL1, active compounds read low 0.964 | locus YPR025C, strain CCL1, active compounds read low 0.962 | locus YPR106W, strain ISR1, active compounds read low 0.96 | locus YPR111W, strain DBF20, active compounds read low 0.94 | strain NNK1, active compounds read low 0.965 | strain TSCII, active compounds read low 0.947
